From PubChem
Sampled rows, rich in hits. Any-hit rate of the full collection: about 21%.
Pf growth 48h: inhibits P. falciparum growth in the first generation, 48 h | 310,000 compounds, 5.9% hits | P. falciparum luciferase growth in erythrocytes, 48 h | Potency, µM (titrated, usually from 28.7 µM), without a hit: at the highest dose activity change, negative = inhibition, usual class: inhibitors; also: potency is read from the fitted curve at half-maximal effect; % is scaled to controls: 0 for no effect and ±100 for the full control effect
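Luciferase-expressing P. falciparum in infected erythrocytes (2% hematocrit, 0.1% parasitemia final) in RPMI 1640/0.5% Albumax were exposed to compound for 48 hours at 37 C, 5% CO2; growth read as luminescence.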
Pf growth 96h: inhibits malaria parasite growth, 96 h. P. falciparum luciferase reporter growth, 96 h. Potency, µM (top dose mostly 28.7 µM), for inactives: top-dose activity change, negative = inhibition, actives largely listed as inhibitors. 320,000 compounds, 6.9% hits. AID 504834; also: potency is read from the fitted curve at half-maximal effect; % is scaled to controls: 0 for no effect and ±100 for the full control effect
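P. falciparum expressing integrated firefly luciferase grown in erythrocytes (2% hematocrit, 0.05% parasitemia final) with compounds for 96 hours at 37 C, 5% CO2. Growth inhibition read as loss of luminescence after adding luciferase detection reagent.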
Shiga inhibitor: inhibitors of Shiga toxin in Vero cells; Vero cells, Shiga toxin protein synthesis inhibition reporter; inhibition, % at 38.7 µM; 290,000 compounds, 9.2% hits; AID 2315; in the data active = inhibition mostly above about 28%, no sharp cut-off; inactive = mostly below about 43%; also: 0% is about no effect
Cycloheximide cs: counter-screen for Shiga toxin inhibitors: cycloheximide protein synthesis inhibition | cell reporter, cycloheximide protein synthesis inhibition counterscreen | max response, % | 300,000 compounds, 12% hits; in the data active = max response mostly above about 13%, no sharp cut-off; inactive = mostly below about 14%; also: read at 38.3 µM for the half of the compounds with a filed dose; 0% is about no effect
Numbers without * were called inactive; i = inactive; ? = inconclusive; . = not tested or not shown; [ ] = dose if it differs, or a comment. Unless noted, calls follow the shape of the dose curve; as a rule, active = well fitted inhibition curve with a large enough effect; inconclusive = small, poorly fitted or top-dose-only effect, or another doubt; inactive = no such curve, though single readings can be large or run the other way.

SMILES	Pf growth 48h	Pf growth 96h	Shiga inhibitor	Cycloheximide cs
CCOc1ccc(C(=O)Nc2ccc3c(c2)OCCO3)cc1OC	122%	51%	63*	20*
O=C(Nc1ccccc1)c1ccc(CN2CCc3ccccc3C2)cc1	-15%	39%	54	27*
CCOc1ccc(-c2nc(C)c(C(C)=O)n2O)cc1	27%	.	16	6
COc1ccc(Nc2ccc(S(=O)(=O)N3CCCCC3)cc2[N+](=O)[O-])cc1Cl	?	13µM*	5	6
CCN1CCN(C(=O)c2cc3ccc(OC)cc3[nH]2)CC1	99%	130%	60*	31*
COc1cccc(CN2CCN(Cc3cccn3-c3cccnc3)CC2CCO)c1 (stereo not drawn)	?	39%	-10	-2
COc1ccccc1-c1cc(-c2ccc(C)cc2)nc(SCc2nnc(-c3ccccc3)o2)c1C#N	?	341%	-10	-2
CC(c1ccco1)N(C(=O)COc1ccc(Cl)cc1Cl)c1ccccn1 (stereo not drawn)	-21%	.	126*	53*
Cc1ccc(C(=O)NC(C)c2ccc(-n3ccnc3)cc2)o1 (stereo not drawn)	0%	-3%	.	.
COc1cc(/C=C2\SC(=S)N(CCC(=O)N3CCCCC3)C2=O)cc(OC)c1OC	?	24%	-4	-2
COc1cccc(/C=C2\SC(N3CCC(C)CC3)=NC2=O)c1OC	?	-1%	30	13*
CCOc1ccccc1-c1nnc2n1N=C(c1cc(OC)ccc1OC)CS2	.	.	2	7
CC(C(=O)Nc1nccs1)N1C(=O)c2ccccc2S1(=O)=O (stereo not drawn)	3%	4%	.	.
CC1(C)CC(C)(c2ccc(O)cc2O)N(c2ccc3ccccc3c2)C(=S)N1 (stereo not drawn)	?	?	1	-1
COc1ccc(C(=O)Sc2nncc3ccccc23)cc1	36%	34%	37	20*
CSCCC(NC(=O)c1ccccc1Br)C(=O)NNC(=O)c1ccco1 (stereo not drawn)	0%	0%	.	.
Cc1nn(-c2ccccc2)c(/N=C/c2ccc(O)cc2)c1-c1ccccc1	86%	31%	45	27*
Cc1occc1C(=O)Nc1cccc2ccccc12	i	-8%	67*	56*
CC(=O)Nc1ccc(NC(=O)C(C)Oc2ccc(C)nc2[N+](=O)[O-])cc1 (stereo not drawn)	5%	-27%	.	.
Cc1cc(C)cc(OCC(=O)OCC(=O)c2c(N)n(C)c(=O)n(C)c2=O)c1	22%	.	-4	-4
Cc1ccc(Cn2nc(C)c(NC(=O)CCCn3nc([N+](=O)[O-])c(Cl)c3C)c2C)cc1	-4%	2%	-15	-5
CCc1ccccc1NC(=O)CSc1nnc(-c2cc(C)[nH]n2)n1N	-13%	?	-4	2
C#CCOCCOCCOCCNc1nc(N2CCN(C(=O)CCCCCCCCCCNC(=O)[C@H]([C@@H](C)CC)n3cc(CCCCCN)nn3)CC2)nc(N2CCN(C(=O)CCCCCCCCCCNC(=O)[C@H]([C@@H](C)CC)n3cc(CCCCN=C(N)N)nn3)CC2)n1	?	2.9µM*	.	.
Cc1nnc(SCC(=O)Nc2sccc2C#N)s1	9%	1%	-16	14
O=C(CSc1nnc(-c2ccccc2Br)o1)N1CCc2ccccc2C1	8%	3.3µM*	-11	-5
SMILES	Pf growth 48h	Pf growth 96h	Shiga inhibitor	Cycloheximide cs
COc1ccc(Cc2nc(-c3cccc(C)c3)no2)cc1	.	15µM*	112*	52*
CCC(C)c1ccc(S(=O)(=O)N2CCN(S(=O)(=O)c3ccc(NC(C)=O)cc3)CC2)cc1 (stereo not drawn)	-8%	?	8	-4
COC(=O)c1cccc(C23CC4(C2)[C@H](CN(Cc2ccc(C(F)(F)F)cc2)[C@@H]4c2ccccc2)C3c2ccc(Cl)nc2)c1 (stereo partly drawn)	?	?	3	-7
OCCCNC(=S)Nc1ccc(Oc2ccccc2)cc1	-16%	25%	24	0
C[C@@]12C(=O)N(c3ccc(C(F)(F)F)cc3)C(=O)N1[C@@H]1c3ccccc3OC[C@@H]1[C@H]2c1ccccc1	?	4.1µM*	-4	-2
COc1ccc(NC(=O)COC(=O)CCNS(=O)(=O)c2ccc(Cl)cc2)cc1	57%	31%	-9	-2
N#CCn1cc(/C=N/NC(=O)c2cc3c(ccc4ccccc43)o2)c2ccccc21	9.3µM*	12µM*	-4	7
CC(C)(C)C(=O)NC(=S)Nc1cccc(C(=O)O)c1	213%	33%[5.75 µM]	84*	45*
O=C(Nc1ccc(Cl)cc1N1CCOCC1)C1CC1	?	?	-24	12
CC(C)C[C@@]12C(=O)N(c3cccc(Cl)c3)C(=O)N1[C@H](c1ccc(Br)cc1)[C@@H]1C(=O)N(C(C)(C)C)C(=O)[C@@H]12	3.7µM*	4.1µM*	.	.
O=S(=O)(c1cccc(-c2nnc(SCc3nc4ccccc4s3)o2)c1)N1CCOCC1	79%	-8%	128*	97*
Cc1cc(C(=O)COc2cccnc2[N+](=O)[O-])c(C)n1Cc1cccs1	6%	19%	147*	43*
Cc1ccc(NC2=C/C(=N/S(=O)(=O)c3cccs3)c3ccccc3C2=O)cc1	?	4%	145*	48*
Cc1ccc(SCCC(=O)N2CCC(C)CC2)cc1	392%	i	73*	34*
CC1=NN(C(N)=S)C(=O)C1N=Nc1ccc([N+](=O)[O-])cc1 (stereo not drawn)	.	465%	39*	53*
COc1ccc(-c2cc(=O)c3cc(O)ccc3o2)cc1	193%	314%	62*	53*
COc1ccc(CNC(=O)C2CCN(C(=O)Cc3ccccc3)CC2)cc1	7%	15%	4	-1
O=[N+]([O-])c1cccc(-c2noc(COc3ccccc3)n2)c1	-12%	117%	43	27*
CC1SCC(NC(=O)c2ccc(Cl)cc2)CS1 (stereo not drawn)	42%	87%	49*	29*
O=C(CSc1nc2c(sc3ccccc32)c(=O)n1CCCN1CCCC1)NCC1CCCO1 (stereo not drawn)	.	?	-3	4
COc1ccc(/C=N/NC(=O)C2c3ccccc3Oc3ccccc32)c(OC)c1	21%	20%	1	-1
CCN1N=C(C)C=C(c2ccccc2)n2c1nc1ccccc12	4%	6%	15	-1
O=C(CC1C(=O)Nc2ccccc2N1CC(=O)N1CCCC1)Nc1ccc(Br)cc1 (stereo not drawn)	4%	?	.	.
Cc1ccc(NC(=O)c2ncc(Cl)c(Cl)c2Cl)cc1C	283%	125%	61	40*
CCN1CCN(Cc2ccc(NC(=O)c3ccc(C)c(NC(=O)C4=NN(c5ccccc5)C(=O)C4)c3)cc2C(F)(F)F)CC1	0.41µM*	0.52µM*	-7	-2
SMILES	Pf growth 48h	Pf growth 96h	Shiga inhibitor	Cycloheximide cs
CC1(C)Cc2c(cnn2-c2ccccc2)C(NC(=O)CCCN2CCCCC2=O)C1 (stereo not drawn)	-8%	6.6µM*	-7	16
CCOC(=O)CN1N=C(/C=C/c2ccc(C(C)C)cc2)CCC1=O	112%	84%	37	35*
Cc1cccc(C(=O)Nc2ccc(N3CCN(S(C)(=O)=O)CC3)cc2)c1	98%	35%	73*	22*
O=S(=O)(c1ccccc1)N1CCN(C(=S)Nc2ccc(F)cc2)CC1	?	?	-15	1
COc1ccc2nc(NC(=O)CN3CCOCC3)sc2c1	62%	.	24	58*
COC(=O)c1ccc(CSc2nccn2C)cc1	68%	.	65*	52*
CC1=C(C(=O)N2CCCC(N3CCN(c4cccc(C(F)(F)F)c4)CC3)C2)OCCO1 (stereo not drawn)	-17%	13µM*	-33	-1
COc1ccc(/C=C2\Oc3cc(OCC(=O)N4CCC(C(=O)O)CC4)ccc3C2=O)c(OC)c1OC	11%	?	15	9
CCCN1C/C(=C/c2cccc([N+](=O)[O-])c2)C(=O)/C(=C/c2cccc([N+](=O)[O-])c2)C1	15µM*	?	-7	19
Nc1nc(-c2ccc(Br)cc2)cc(C(F)(F)F)n1	.	-16%	-5	0
